Screening data deposited in PubChem BioAssay by several laboratories.
Only some compounds are listed: those with a hit (about 27% of all), similar ones and a draw of the others.
CYP2C9 inhib – blockers of cytochrome P450 2C9 activity – biochemical, luminescence, ADME assay, primary screen | CYP2C9 Supersomes, luciferin-H conversion | inhibition, % at 5 µM | actives 20% (n = 96,000);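 active means blocking of liver enzyme CYP2C9 beyond about 50% at 5 µM, limit read from the data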
CYP2C9 activ – human CYP2C9 activators, primary screen, biochemical, luminescence | AID 1024, 2008 | recombinant CYP2C9, luciferin-H conversion; stronger effect = higher value; factor 1 = untreated enzyme, 0 = blocked | activation factor at 5 µM | actives 1.4% (n = 96,000) | Cytochrome P450 2C9 (Homo sapiens), P11712;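 active means activation factor of 2 or more for CYP2C9 at a 5 µM dose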;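 further: 0 = sulfaphenazole-blocked wells and 1 = vehicle-only wells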
CYP2C19 act – human CYP2C19 activators, primary screen, biochemical, luminescence; Cytochrome P450 2C19 (Homo sapiens), P33261; recombinant CYP2C19, luciferin-H EGE luminescence; stronger effect = higher value; 0 = fully inhibited enzyme, 1 = untreated enzyme; activation factor at 5 µM; 96,000 tested, under 10 active; AID 1025, 2008;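 active means activation factor of at least 2 at 5 µM in the primary screen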;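 further: 0 = wells with 2.5 mM tranylcypromine and 1 = vehicle-only wells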
Target sequence (P33261 whole entry, looked up): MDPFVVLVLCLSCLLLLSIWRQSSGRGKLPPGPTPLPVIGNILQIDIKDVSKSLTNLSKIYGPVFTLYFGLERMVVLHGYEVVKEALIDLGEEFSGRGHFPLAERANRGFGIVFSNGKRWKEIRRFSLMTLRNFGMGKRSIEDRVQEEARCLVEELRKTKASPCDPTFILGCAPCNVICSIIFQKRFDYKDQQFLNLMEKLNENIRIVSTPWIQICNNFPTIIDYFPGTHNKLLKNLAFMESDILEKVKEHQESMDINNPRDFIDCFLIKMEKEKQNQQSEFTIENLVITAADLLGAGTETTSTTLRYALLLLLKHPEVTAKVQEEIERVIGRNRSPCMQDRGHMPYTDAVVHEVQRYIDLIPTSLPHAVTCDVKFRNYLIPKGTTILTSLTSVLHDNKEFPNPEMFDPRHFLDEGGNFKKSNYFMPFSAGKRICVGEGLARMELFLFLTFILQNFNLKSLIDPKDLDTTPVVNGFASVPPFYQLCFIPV
CYP2C19 inh – blockers of cytochrome P450 2C19 activity – biochemical, luminescence, ADME assay, primary screen. CYP2C19 Supersomes, luciferin-H EGE luminescence, 30 min. AID 778, 2007. inhibition, % at 5 µM. P33261. actives 21% (n = 96,000);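 active means CYP2C19 inhibition above a set limit at 5 µM in the primary screen, cut at about 50% in these data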;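 further: plate controls were negative control wells for no effect and 2.5 mM tranylcypromine positive control for full effect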
Pyk2 oligo antag – antagonists of Pyk2 self-association, primary screen, Q293 cells, FERM NanoBiT luminescence, HTS; z-score (the deposit names both 25 µM and 10 µM); stronger effect = lower value; Protein-tyrosine kinase 2-beta (Homo sapiens), Q14289; AID 1347419, 2020; actives 0.83% (n = 99,000);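 active means Z-score of -3 or lower, scaled per plate to the spread of control and sample wells; inactive means z-score above -3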;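 further: negative z-score means lost luminescence so less FERM oligomerization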
Cav32 inh – Cav3.2 calcium influx blockers – cell-based, Fluo-4 calcium fluorescence, FDSS, MLSMR library, primary screen; Voltage-dependent T-type calcium channel subunit alpha-1H (Homo sapiens), O95180; Cav3.2-expressing cells; stronger effect = lower value; B-score at 10 µM; actives 4% (n = 100,000); AID 449739, 2010;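 active means single-dose well whose peak fluorescence ratio is a statistical outlier from its plate by either plate-standardised score or position-corrected B-score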
Starred values were filed as active, the others as inactive.

Results for O=c1cc(CO)occ1OCc1ccccc1 ?
CYP2C9 inhib: -7; CYP2C9 activ: 1.1; CYP2C19 act: 1.1; CYP2C19 inh: -11; Pyk2 oligo antag: 0.07; Cav32 inh: 0.88

Results for CC1CCN(C(=O)CCNS(=O)(=O)c2ccccc2)CC1 ?
CYP2C9 inhib: 13; CYP2C9 activ: 0.9; CYP2C19 act: 0.5; CYP2C19 inh: 54*; Pyk2 oligo antag: 0.11; Cav32 inh: -0.64

Results for Cn1cc(CC(=O)NCCCN2CCCC2=O)c2ccccc21 ?
CYP2C9 inhib: -138; CYP2C9 activ: 2.4*; CYP2C19 act: 0.8; CYP2C19 inh: 16; Cav32 inh: 0.81

How did CCC1S/C(=N\S(=O)(=O)c2cccs2)N(C2CCCCC2)C1=O (stereo not drawn) do in these assays?
CYP2C9 inhib: 57*; CYP2C9 activ: 0.4; CYP2C19 act: 0.2; CYP2C19 inh: 79*; Pyk2 oligo antag: -0.77; Cav32 inh: -3.3

Results for CCc1ccc(NC(=O)CCNS(=O)(=O)c2cccc3nsnc23)cc1 ?
CYP2C9 inhib: 42; CYP2C9 activ: 0.6; CYP2C19 act: 0.5; CYP2C19 inh: 51*; Pyk2 oligo antag: 1; Cav32 inh: 0.18

Results for Cc1nc2ccc(N)cc2c(=O)n1Cc1ccc(Cl)cc1 ?
CYP2C9 inhib: 84*; CYP2C9 activ: 0.2; CYP2C19 act: 0; CYP2C19 inh: 99*; Pyk2 oligo antag: 0.16; Cav32 inh: 0.39

Results for CCCCn1c(SCC2CCCO2)nc2cc(S(N)(=O)=O)ccc21 (stereo not drawn) ?
CYP2C9 inhib: 37; CYP2C9 activ: 0.6; CYP2C19 act: 0.8; CYP2C19 inh: 16; Pyk2 oligo antag: 0.42; Cav32 inh: 0.93

What do the screens show for `CN(CCOc1ccc(-c2ccn(S(=O)(=O)c3c(Cl)cccc3Cl)n2)cc1)c1ccccn1`?
CYP2C9 inhib: 28; CYP2C9 activ: 0.7; CYP2C19 act: 0.8; CYP2C19 inh: 23; Pyk2 oligo antag: 0.05; Cav32 inh: -0.71

How did CCCCN1C(N)=NC[C@@H]1CCCCN do in these assays?
Cav32 inh: -0.063

What do the screens show for `CSc1cccc(NS(=O)(=O)c2ccc(F)cc2)c1`?
CYP2C9 inhib: 91*; CYP2C9 activ: 0.1; CYP2C19 act: 0; CYP2C19 inh: 96*; Pyk2 oligo antag: -0.55; Cav32 inh: -7*

What do the screens show for `O=C(CC1CCCC1)NCCc1cn2ccccc2n1`?
CYP2C9 inhib: 21; CYP2C9 activ: 0.8; CYP2C19 act: 0.3; CYP2C19 inh: 68*

What do the screens show for `CS(=O)(=O)N(Cc1ccccc1)c1ccccc1C(=O)N1CCN(c2ccccc2)CC1`?
CYP2C9 inhib: 72*; CYP2C9 activ: 0.3; CYP2C19 act: 0.1; CYP2C19 inh: 94*; Pyk2 oligo antag: -1.8; Cav32 inh: -0.95

What do the screens show for `CCOC(=O)C1=C(C)Nc2nc(SCc3cccnc3)nn2C1c1ccc(OC)cc1` (stereo not drawn)?
CYP2C9 inhib: 66*; CYP2C9 activ: 0.3; CYP2C19 act: 0.7; CYP2C19 inh: 26; Cav32 inh: -0.78

What do the screens show for `COc1ccccc1NC(=O)Cn1c(=O)sc2ccccc21`?
CYP2C9 inhib: -1; CYP2C9 activ: 1; CYP2C19 act: 0.6; CYP2C19 inh: 39; Pyk2 oligo antag: -1.8; Cav32 inh: -0.026

How did COc1ccc(Nc2nc(C)cc(C)c2C#N)cc1OC do in these assays?
CYP2C9 inhib: 28; CYP2C9 activ: 0.7; CYP2C19 act: 0.8; CYP2C19 inh: 16; Cav32 inh: -0.12

How did CC(/C=C/C=C/c1ccccc1)=N/NC(=O)CNc1ccc(C)cc1 do in these assays?
CYP2C9 inhib: 3; CYP2C9 activ: 1; CYP2C19 act: 1.1; CYP2C19 inh: -8; Pyk2 oligo antag: 2; Cav32 inh: 0.1

What do the screens show for `O=C(NCC1CCCC(CNC(=O)N2CCc3ccccc32)C1)N1CCc2ccccc21` (stereo not drawn)?
CYP2C9 inhib: 99*; CYP2C9 activ: 0; CYP2C19 act: 0.1; CYP2C19 inh: 86*; Pyk2 oligo antag: -0.6; Cav32 inh: -5*

Results for COC(=O)c1[nH]c2cc(OC)c(OC)cc2c1NC(=O)CN1CCN(Cc2ccccc2)CC1 ?
CYP2C9 inhib: 28; CYP2C9 activ: 0.7; CYP2C19 act: 0.6; CYP2C19 inh: 36

What do the screens show for `COc1cccc(SCc2noc(C(=O)NCCC(C)C)c2C(=O)NCCC(C)C)c1`?
Cav32 inh: -1.1

What do the screens show for `CCCCCn1c(CCC(=O)Oc2ccccc2OC)nc2c1c(=O)[nH]c(=O)n2CCCC`?
CYP2C9 inhib: 26; CYP2C9 activ: 0.7; CYP2C19 act: 0.9; CYP2C19 inh: 6; Pyk2 oligo antag: -2.6; Cav32 inh: -1.8

What do the screens show for `Cc1cc(C)n(-c2cc(N3CCN(S(=O)(=O)c4ccc5ccccc5c4)CC3)ccc2[N+](=O)[O-])n1`?
CYP2C9 inhib: 23; CYP2C9 activ: 0.8; CYP2C19 act: 0.7; CYP2C19 inh: 33; Pyk2 oligo antag: -0.52

How did Cc1ccc(C(=O)NCc2ccc3c(c2)OCO3)cc1S(=O)(=O)N1CCCCC1 do in these assays?
CYP2C9 inhib: 81*; CYP2C9 activ: 0.2; CYP2C19 act: 0.5; CYP2C19 inh: 51*; Pyk2 oligo antag: 0.14; Cav32 inh: -7.4*

What do the screens show for `COc1ccc(NC(=S)NC(NC(=O)c2cccc3ccccc23)C(Cl)(Cl)Cl)c([N+](=O)[O-])c1` (stereo not drawn)?
CYP2C9 inhib: 83*; CYP2C9 activ: 0.2; CYP2C19 act: 0.8; CYP2C19 inh: 19; Pyk2 oligo antag: -0.8; Cav32 inh: -2.1

What do the screens show for `Cc1cccc2cc(C(c3nnnn3Cc3ccc4c(c3)OCO4)N3CCCC3)c(=O)[nH]c12` (stereo not drawn)?
CYP2C9 inhib: 50*; CYP2C9 activ: 0.5; CYP2C19 act: 0.6; CYP2C19 inh: 38; Pyk2 oligo antag: 0.22; Cav32 inh: -1

How did O=C(Nc1ccccc1)N(CCN1CCOCC1)Cc1ccccc1F do in these assays?
CYP2C9 inhib: 89*; CYP2C9 activ: 0.1; CYP2C19 act: 0.4; CYP2C19 inh: 56*; Pyk2 oligo antag: 0.24; Cav32 inh: 0.73

How did CCOC(=O)C1CCN(C(=O)COc2ccc(S(=O)(=O)NC(C)C)cc2Cl)CC1 do in these assays?
Pyk2 oligo antag: 0.15; Cav32 inh: -0.8

Results for Cc1cc(C)n(C(=O)CSc2ccc(Cl)cc2)n1 ?
CYP2C9 inhib: 17; CYP2C9 activ: 0.8; CYP2C19 act: 0.9; CYP2C19 inh: 5; Pyk2 oligo antag: 1.3
